Measured values reported in PubChem BioAssay.

Key:
[1] = system: Human papillomavirus type 1a protein E7 (residues 44-93); assay: HPV1a E7 fragment binders on microarrays, primary screen, biochemical, small-molecule microarray, residues 44-93, 635 nm fluorescence (AID 1108); conditions: small-molecule microarray binding, fluorescence 635 nm; higher = more signal;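 further: E7 fragment applied at 1 µg/mL in TBST for 1 h at 4 C; score combines spot fluorescence with its signal to noise ratio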
[2] = modulators of HCV replicon luciferase signal, primary screen, HCV replication inhibitor project, Huh7 cells, luciferase reporter (AID 1109); conditions: 48 h, higher = more signal;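 further: huh7 hepatoma cells harbouring a luciferase neomycin HCV replicon reporter; luciferase luminescence as measure of HCV replicon replication; test concentration not given here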
[3] = biological target: Left-right determination factor 2 (Homo sapiens) (UniProt O00292); assay: LEFTY2 binders on small-molecule microarrays, primary screen, biochemical, small-molecule microarray, 635 nm fluorescence scan (AID 1110); conditions: LEFTY2 binding, higher = more signal
Sequence of Left-right determination factor 2 (Homo sapiens) (O00292 whole entry, looked up): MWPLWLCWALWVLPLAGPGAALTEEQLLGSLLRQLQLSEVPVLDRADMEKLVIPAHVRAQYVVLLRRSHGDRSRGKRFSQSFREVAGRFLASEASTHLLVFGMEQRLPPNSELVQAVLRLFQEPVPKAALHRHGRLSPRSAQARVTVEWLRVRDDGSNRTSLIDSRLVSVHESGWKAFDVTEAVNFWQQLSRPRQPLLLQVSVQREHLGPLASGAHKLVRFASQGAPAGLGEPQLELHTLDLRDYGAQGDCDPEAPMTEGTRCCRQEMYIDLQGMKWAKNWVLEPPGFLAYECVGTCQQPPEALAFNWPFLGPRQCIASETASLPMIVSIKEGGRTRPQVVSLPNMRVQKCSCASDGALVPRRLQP

[4] = biological target: Calmodulin-1 (Homo sapiens) (UniProt P0DP23); assay: CALM1 binders on microarrays, EGTA buffer, profiling panel, biochemical, small-molecule microarray, Cy5-labelled CALM1 (AID 1111); conditions: Cy5-CALM1 binding fluorescence, higher = more signal;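 further: labelled calmodulin applied in Tris saline Tween buffer holding calcium plus EGTA and DTT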
[5] = biological target: Calmodulin-1 (Homo sapiens) (UniProt P0DP23); assay: calcium-bound CALM1 binders on microarrays, profiling panel, artefact control for SMM control-protein annotation, biochemical, small-molecule microarray, Cy5-labelled CALM1, plus calcium (AID 1112); conditions: Cy5-CALM1 binding fluorescence, higher = more signal;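 further: score merges spot fluorescence with signal to noise from triplicate slides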
[6] = small-molecule microarray binders of probe aWnt5a, primary screen, biochemical, biotinylated probe, 635/667 nm fluorescence (AID 1113); conditions: higher = more signal;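 further: score merges 667 nm fluorescence intensity with signal-to-noise per printed feature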
[7] = small-molecule microarray binders of probe aShh, primary screen, biochemical, biotinylated probe, 635/667 nm fluorescence (AID 1114); conditions: higher = more signal;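 further: probe is biotin-labelled aShh protein from a stem cell growth factor screen; measures binding of labelled protein to compounds printed on the slide; score merges feature fluorescence at 667 nm with signal-to-noise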
[8] = small-molecule microarray binders of probe aNog, primary screen, biochemical, biotinylated probe, 635/667 nm fluorescence (AID 1115); conditions: higher = more signal;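 further: probe is biotinylated aNog protein used at 0.15 µg/mL for 1 h at 4 C; z-score combines 667 nm fluorescence of each spot with its signal to noise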
[9] = biological target: Torsin-1A-interacting protein 1 (Homo sapiens) (UniProt Q5JTV8); assay: LAP1 binders from COS7 cell lysate, primary screen, small-molecule microarray, 635/667 nm fluorescence (AID 1116); conditions: COS7-hLAP1 lysate binding, 635 nm fluorescence, higher = more signal
Sequence of Torsin-1A-interacting protein 1 (Homo sapiens) (Q5JTV8 whole entry, looked up): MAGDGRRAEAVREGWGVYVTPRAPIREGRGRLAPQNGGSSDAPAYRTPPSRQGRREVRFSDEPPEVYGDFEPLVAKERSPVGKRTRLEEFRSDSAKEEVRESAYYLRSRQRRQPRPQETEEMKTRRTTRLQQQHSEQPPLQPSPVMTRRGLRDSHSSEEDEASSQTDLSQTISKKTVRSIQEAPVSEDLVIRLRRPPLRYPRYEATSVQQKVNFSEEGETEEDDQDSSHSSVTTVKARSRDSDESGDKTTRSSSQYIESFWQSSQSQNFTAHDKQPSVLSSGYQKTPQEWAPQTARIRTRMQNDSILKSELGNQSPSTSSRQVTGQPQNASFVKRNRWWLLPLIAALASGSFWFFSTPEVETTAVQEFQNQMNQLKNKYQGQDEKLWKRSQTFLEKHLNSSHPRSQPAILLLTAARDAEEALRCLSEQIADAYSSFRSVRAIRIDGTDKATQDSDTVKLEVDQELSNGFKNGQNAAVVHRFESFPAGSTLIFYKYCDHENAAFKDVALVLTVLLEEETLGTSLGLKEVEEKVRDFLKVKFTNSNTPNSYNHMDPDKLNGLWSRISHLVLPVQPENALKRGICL

[10] = biological target: Alpha-bungarotoxin (Bungarus multicinctus) (UniProt P60615); assay: alpha-bungarotoxin binders on microarray, profiling panel, artefact control for SMM control protein annotation, biochemical, small-molecule microarray, Alexa647 label, 635/667 nm fluorescence (AID 1117); conditions: alpha-BTX-A647 binding fluorescence, higher = more signal
Sequence of Alpha-bungarotoxin (Bungarus multicinctus) (P60615 whole entry, looked up): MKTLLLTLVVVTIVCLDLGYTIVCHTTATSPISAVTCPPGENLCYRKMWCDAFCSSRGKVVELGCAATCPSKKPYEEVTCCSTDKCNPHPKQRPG

SMILES	composite z-score [1]	z-score [2]	composite z-score [3]	composite z-score [4]	composite z-score [5]	composite z-score [6]	composite z-score [7]	composite z-score [8]	composite z-score [9]	composite z-score [10]
O=C1N(Cc2ccccc2)c2ccccc2[C@@H]2OC(c3ccc(OCCCO)cc3)=N[C@]12CCS(=O)(=O)c1ccccc1	1.38	-1.38	0.274	1.61	0.246	0.0279	-0.0575	-0.807	0.655	1.48
C=CCC(OC(C)=O)[C@@H]1[C@@H](N(Cc2ccc(-c3cccc(C(F)(F)F)c3)o2)C(=O)c2ccc(C)cc2)c2cc(OCCCO)ccc2N1C(=O)Cc1ccc2ccccc2c1 (stereo not given in full)	-0.312	0.237	-0.628	-0.424	-0.352	-0.0704	-0.237	-0.122	-0.127	0.236
COC(=O)[C@@]1(Cc2ccc(OC)cc2)[C@H]2c3cc(C(=O)N4CCCC4)n(CCN4CNCC4=O)c3C[C@H]2CN1C(=O)c1ccccc1	0.218	-0.0994	-0.0543	1.14	0.751	1.19	2.77	2.43	1.11	-0.169
O=C(NCCO)C1=C[C@H](Oc2ccccc2I)[C@@H](O)[C@H](N(Cc2ccco2)C(=O)Cc2ccccc2)C1	-0.0509	0.807	0.51	-0.0916	-0.671	0.0057	-0.209	0.0129	0.591	-0.0333
CC(C)[Si]1(C(C)C)O[C@@H](c2ccccc2)c2cc(-c3ccc(-c4ccc(Cl)c(Cl)c4)o3)nc(-c3ccccc3)c21	-0.342	-1.55	-0.115	0.487	0.0017	-0.137	-0.138	0.15	-0.101	0.575
Cc1ccc(S[C@]2(C(=O)O)CC(=O)N(C(C)C)[C@@H]2c2ccc(CO)cc2I)cc1	0.506	-1.31	-0.195	1.75	0.845	0.0611	0.111	1.65	0.836	1.18
COc1ccccc1CN1C(=O)c2ccccc2[C@@]2(Cc3ccccc3N(CC(C)C)C2=O)[C@@H]1c1ccc(CO)cc1	-0.461	-0.785	-0.389	-0.235	-0.69	-0.091	-0.214	-0.175	-0.247	-0.257
O=C1C[C@@](C(=O)NCCN2CCOCC2)(c2ccc([N+](=O)[O-])cc2)[C@@H](c2ccc(CO)cc2I)N1CC12CC3CC(CC(C3)C1)C2	1.45	-3.49	0.462	0.76	-0.581	-0.034	-0.0146	-0.388	1.17	1.48
CC(C)NC(=O)[C@@]1(C)c2ccccc2C(=O)N(Cc2cc(C(F)(F)F)cc(C(F)(F)F)c2)[C@H]1c1ccc(CO)cc1	1.02	-0.319	-0.826	0.226	0.764	-0.101	-0.0398	1.07	0.454	-0.361
O=C1C[C@@](C(=O)NCCN2CCOCC2)(c2ccc([N+](=O)[O-])cc2)[C@@H](c2ccc(CO)cc2)N1CC12CC3CC(CC(C3)C1)C2	1.47	-3.14	0.745	1.06	-0.0933	-0.0445	-0.16	-0.377	0.651	1.7
C=CCOC(=O)[C@H]1[C@@H]2C(=O)O[C@@H](c3ccccc3)[C@@H](c3ccccc3)N2[C@@H](c2ccc(OCCOC(=O)[C@H]3C[C@H]4C(=O)N[C@@H](CCCCNC(C)=O)C(=O)N4[C@H]3c3ccc(O)cc3)cc2)[C@]12C(=O)Nc1ccc(I)cc12	0.804	-3.26	0.418	0.124	-0.732	-0.0236	0.123	-0.238	0.612	0.963
CCOC(=O)C[C@H]1[C@H](OC(=O)c2ccc(C(=O)c3ccccc3)cc2)[C@@H](NC(=O)c2ccccc2)c2cc(OCCCO)ccc2N1C(=O)Cc1ccc(OC)cc1	0.525	-0.283	0.366	0.0941	-0.222	-0.107	-0.195	-0.205	0.738	0.178
CCCC[C@@H]1C[C@H]1[C@@H](NC(=O)c1cccs1)c1ccc(-c2ccccc2)cc1	0.495	-2.05	-0.0554	0.362	0.295	-0.0704	-0.138	0.103	0.254	-0.474
CCc1cccc(NC(=O)O[C@H]2[C@H](OC(=O)Nc3ccccc3-c3ccccc3)[C@@H](OC(=O)Nc3ccccc3-c3ccccc3)[C@@H](OC)O[C@@H]2CO)c1	1.52	-3.79	0.3	1.71	-0.0011	0.0839	0.432	0.572	1.47	1.53
CC(C)C(CO)N1C(=O)[C@@H]2C3C(=O)OCCC/C=C\[C@H]3OC23C=CCN(CCN2CCOCC2)C(=O)[C@@H]13 (stereo not given in full)	-0.729	0.0618	0.0228	-0.799	-0.386	-0.0529	-0.209	-0.238	1.38	-1.6
C=C(COC)/C(=C/C[C@H](OC(C)=O)c1ccc(CO)o1)c1cc(C(=O)OC)ccc1OC	0.487	-0.246	-0.151	-0.0624	0.204	-0.0107	-0.105	-0.0489	0.0742	-0.136
C=CCN1C(=O)[C@]2(O[C@H](CCn3cc([C@H](O)c4ccccc4)nn3)[C@@H]([Si](C)(C)c3ccc(OC)cc3)[C@@H]2C)c2cc(N3CCC3=O)ccc21	1.34	-3.08	0.152	0.439	-0.022	-0.0685	0.0253	0.328	0.549	1.07
C=CC[C@]1(C(=O)NCc2ccccc2)N=C(c2ccc(OCCCO)cc2)O[C@H]1c1ccccc1N=[N+]=[N-]	1.44	-0.368	0.201	1.96	0.901	0.0108	0.0875	-0.572	1.44	1.65
Oc1ccc2cc[n+](Cc3sc4ccccc4c3Cl)cc2c1	-0.317	0.514	0.0344	-0.481	-0.683	-0.124	0.318	-0.29	1.22	1.02
O=C(NCCN1CCOCC1)C1N=C(c2ccc(OCCCO)cc2)N(c2ccccc2)O1 (stereo not given)	0.694	0.289	1.08	0.745	-0.177	0.139	-0.0457	0.05	1.68	1.55
O=C1c2ccccc2[C@](Cc2ccccc2I)(C(=O)NCCN2CCOCC2)[C@H](c2ccc(CO)cc2)N1Cc1ccccc1Cl	-0.612	-2.64	0.945	1.51	0.0568	0.0215	-0.0011	-0.474	0.896	1.47
CN(C)CCCCCCNC(=O)[C@H]1C[C@H]2C(=O)N3CCC[C@H]3C(=O)N2[C@H]1c1ccc(O)cc1	1.12	1.42	1.44	-1.17	-2.33	-0.0598	0.178	0.0459	1.29	0.73
CCC[C@@H]1C[C@@]1(CCC)[C@@H](NS(=O)(=O)c1cccc2cccnc12)c1ccc(Cl)cc1	1.23	-1.38	-0.385	0.976	1.28	0.0839	0.426	1.1	0.731	0.6
COCCOC(=O)N1C(=O)[C@@]2(c3ccccc31)[C@H](C(=O)N1CCc3cc(OC)c(OC)cc3C1)[C@H]1C(=O)O[C@H](c3ccccc3)[C@H](c3ccccc3)N1[C@@H]2c1ccc(OCCO)cc1	1.02	-1.39	0.295	1.28	0.366	-0.147	-0.0863	0.495	1.05	0.663
CCOC(=O)C[C@H]1[C@H](OC(=O)c2ccc(C(=O)c3ccccc3)cc2)[C@@H](NC(=O)c2ccc3ccccc3c2)c2cc(OCCCO)ccc2N1C(=O)Cc1ccc(OC)cc1	0.86	-0.989	-0.0254	1.14	0.187	-0.0405	-0.0553	0.177	0.669	0.729
COc1cccc(-c2cccc(=O)o2)c1	-1.17	0.473	0.361	-0.753	-0.454	0.153	0.475	0.192	0.628	0.141
O=C(N1CCCCC1)[C@]1(Cc2ccccc2)N=C(c2ccc(OCCCO)cc2)O[C@@H]1c1ccccc1	1.42	-3.4	0.0931	1.48	0.516	0.0744	0.446	0.85	0.252	0.977
